Assay outcomes: PubChem, National Center for Advancing Translational Sciences (NCATS)
ClpP mod – qHTS Assay for Activators of ClpP | ATP-dependent Clp protease proteolytic subunit (Bacillus subtilis (strain 168)), P80244 | purified B. subtilis ClpP, FRET peptide cleavage, 20 min | Potency, µM (doses to about 57.5 µM) | 340,000 tested, 1.9% active | AID 651965, 2013; active = well fitted falling curve with a large enough effect; inconclusive = small, poorly fitted or top-dose-only effect; inactive = no such curve, though single readings can be large or run the other way; note: the source files actives as falling curves though it sought activators and does not explain the sign; nearly all actives have a fitted effect of over 65% in size
Target sequence (P80244 whole entry, looked up): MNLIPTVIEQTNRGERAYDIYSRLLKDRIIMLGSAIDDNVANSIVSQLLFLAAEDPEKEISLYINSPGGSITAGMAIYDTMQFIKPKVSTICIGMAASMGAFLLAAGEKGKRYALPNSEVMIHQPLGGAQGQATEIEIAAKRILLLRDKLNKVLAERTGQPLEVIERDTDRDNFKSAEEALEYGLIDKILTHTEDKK
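FRET quenching reversal measured ClpP activation: 10 microg/mL B. subtilis ClpP at pH 8 with the FRET-FV decapeptide, read at 430 nm after 320 nm excitation. The 20-min minus 0-min signal was scaled between DMSO/no-enzyme wells and ADEP (5.8 microM final).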
DT40 TDP1 CPT – growth inhibition of DT40 Tdp1-/-;hTDP1 cells with camptothecin (screen for TDP1 inhibitors); 420,000 tested, 12% active; Potency, µM (series often up to 46.2 µM), actives largely listed as inhibitors; chicken DT40 Tdp1-/-;hTDP1 cells + 20 nM CPT, ATP luminescence, 48 h; note: nearly all actives have a fitted effect of over 55% in size
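Chicken DT40 Tdp1-/- cells stably complemented with human TDP1 were seeded at 400 cells/well in medium containing 20 nM camptothecin, exposed to pin-transferred compounds, and grown at 37 °C for at least 48 hr. Viability was read as ATP luminescence.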
DRD3 antagonist – blocks the human D3 dopamine receptor | AID 652054 | max response, negative = inhibition, % | P35462 | D3R cells, DiscoveRx beta-arrestin luminescence, antagonist mode; hits give low values | 360,000 tested, 2.5% active; in the data active = max response below about -50%; inconclusive = no clear call, values can overlap the other calls
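Cells plated overnight at 1500 cells/well, then exposed to library compounds with dopamine controls for 90 minutes at 37 degrees C. DiscoveRx reagent added for 30–60 minutes at room temperature; luminescence read, quantitative HTS format.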
IL-1B inflam inh – blocks inflammasome-driven IL-1 beta release; activity change, % at 57.5 µM; AID 743279; 360,000 tested, 4.7% active; THP-1 LPS/ATP IL-1B secretion, AlphaLISA, 16 h; hits give low values; in the data active = activity change below about -50%; inconclusive = mostly about -30% to -49%
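Secreted IL-1B measured by AlphaLISA bead assay after 16 h compound exposure of THP-1 cells; compounds (final up to 57.5 uM) added 1 h before LPS (250 ng/mL) and ATP (1.25 mM) stimulation; lower signal means less secretion.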
TDP1 cell noCPT – qHTS for Inhibitors of human tyrosyl-DNA phosphodiesterase 1 (TDP1): qHTS in cells in absence of CPT | DT40 Tdp1-/- hTDP1 cells, no CPT, ATP luminescence, 48 h | Potency, µM (titrated, usually from 46.2 µM), actives largely listed as inhibitors | 420,000 tested, 15% active | AID 686978, 2013; note: nearly all actives have a fitted effect of over 55% in size
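Growth kinetics read by CellTiter-Glo luminescence after ≥48 hr at 37 °C. Cells: DT40 Tdp1-/- stably carrying human TDP1, 400 per well, compound exposure in the absence of CPT (DMSO vehicle).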
D3 ag – D3 dopamine receptor (human) agonism. P35462. D3R DiscoveRx beta-arrestin cells, luminescence, 90 min. max activation, %. 410,000 tested, 0.58% active. AID 652048; in the data active = max activation above about 30%
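Agonist-mode cell screen: cells plated at 1500/well and incubated overnight at 37 °C, then exposed to library compounds for 90 min at 37 °C. Detection reagent was added for 30–60 min at room temperature, and luminescence was read.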
Each line names hits and unclear results; the compound was inactive in the other large screens. Rows were chosen to be rich in hits. Some 21% of all compounds tested hit in one or more screens of this group. Unless noted, calls come from the whole dose curve; as a rule, active = well fitted inhibition curve with a large enough effect; inconclusive = small, poorly fitted or top-dose-only effect; inactive = flat fitted curve, though single readings scatter.

CCC(=O)N1CCc2cc(S(=O)(=O)CCC(=O)Nc3nc(C)cs3)ccc21	DT40 TDP1 CPT inconclusive, IL-1B inflam inh -58, TDP1 cell noCPT inconclusive
Cc1ccc(C)c(NC(=S)N2CCC(NC(=O)C3CCCCC3)CC2)c1	none
COc1ccc(-n2cc([N+](=O)[O-])c(=O)c3ccc(Cl)cc32)cc1	none (no result: ClpP mod)
Cc1cc(NC(=O)c2ccc(F)cc2)n(C)n1	none
CCN(CC)c1ccc2c(-c3ccc(S(=O)(=O)O)cc3S(=O)(=O)[O-])c3ccc(=[N+](CC)CC)cc-3oc2c1	DT40 TDP1 CPT inconclusive, TDP1 cell noCPT 7.3µM
O=[N+]([O-])c1ccc(-c2csc(N/N=C/c3cccnc3)n2)cc1	IL-1B inflam inh inconclusive, TDP1 cell noCPT inconclusive
COc1cc(/C=C/C(=O)OCC(=O)N2CCc3ccccc32)cc(OC)c1OC	DT40 TDP1 CPT inconclusive, TDP1 cell noCPT inconclusive
Cc1cc(C)c2nc(-c3ccccn3)cc(C(=O)n3cccn3)c2c1	DT40 TDP1 CPT inconclusive, TDP1 cell noCPT 18.4µM (no result: ClpP mod)
CC1CCCCN1S(=O)(=O)c1ccc(NC(=O)c2ccco2)cc1 (configuration not stated)	TDP1 cell noCPT inconclusive
COc1ccc(OC)c(N(C(=O)c2snc(C(N)=O)c2N)C(C(=O)NCc2ccccc2)c2ccc(O)cc2)c1 (configuration not stated)	DT40 TDP1 CPT inconclusive, IL-1B inflam inh -78.8, TDP1 cell noCPT inconclusive (no result: ClpP mod)
COc1ccc(CSc2nc3ccccc3c(=O)n2CCCN2CCOCC2)cc1F	DT40 TDP1 CPT inconclusive, TDP1 cell noCPT inconclusive
CC(C)c1ccc(NC(=O)c2ccc(NS(C)(=O)=O)cc2)cc1	DT40 TDP1 CPT 2.9µM, TDP1 cell noCPT 4.6µM (no result: ClpP mod)
Cc1nc(NC(=O)CSc2nnc(-c3ccccc3)c(-c3ccccc3)n2)c(Cl)cc1Cl	DT40 TDP1 CPT 23µM, TDP1 cell noCPT 26µM
O=C(NCc1ccccc1)C1CCCN1C(=O)Nc1ccccc1[N+](=O)[O-] (configuration not stated)	none
COc1ccc(-c2c(C)nc(N)nc2-c2ccc(OCc3ccc(C)cc3)cc2O)cc1OC	DT40 TDP1 CPT inconclusive, TDP1 cell noCPT 5.8µM
CNc1cc(-c2ccccc2C(F)(F)F)ncn1	none (no result: ClpP mod, DRD3 antagonist, IL-1B inflam inh, D3 ag)
Cc1cc(=O)[nH]c(SCC(=O)/C=C2\N(C)c3ccccc3C2(C)C)n1	DT40 TDP1 CPT inconclusive, TDP1 cell noCPT 9.2µM
O=C(COc1ccccc1F)NCc1ccc(-n2cccc2)cc1	TDP1 cell noCPT inconclusive
NC(=O)C1CCCN(Cc2c(C(=O)N3CCc4ccccc4C3)nc3ccc(Cl)cn23)C1 (configuration not stated)	none
O=S(=O)(O)c1cccnc1SCc1ccccc1	none (no result: ClpP mod)
N#CN=C1SCCS1	DT40 TDP1 CPT 9.2µM, TDP1 cell noCPT 15µM
O=C(CSc1nc2nc3c(cc2c(=O)n1-c1ccccc1)CCCC3)Nc1cccc2ccccc12	TDP1 cell noCPT inconclusive
CCOC(=O)/C(C#N)=C/c1c(Oc2cc(C)cc(C)c2)nc2ccccn2c1=O	none
Oc1cccc(C(O)CNCc2ccc(OCc3ccc(Cl)cc3Cl)cc2)c1 (configuration not stated)	DT40 TDP1 CPT inconclusive, IL-1B inflam inh -91, TDP1 cell noCPT 15µM (no result: ClpP mod)
COc1cccc(C2(CC(=O)N3CCN(c4ccccn4)CC3)CC(=O)N(C3CCCC3)C2=O)c1 (configuration not stated)	TDP1 cell noCPT inconclusive (no result: ClpP mod, DRD3 antagonist, IL-1B inflam inh, D3 ag)
COc1ccc(S(=O)(=O)CCC(=O)N2CCN(c3ccc(C(C)=O)cc3)CC2)cc1	DT40 TDP1 CPT inconclusive, TDP1 cell noCPT 15µM
CC(=O)N1CCC[C@@]2(CCN(C(=O)Nc3cccc(C#N)c3)C2)C1	none (no result: ClpP mod, DRD3 antagonist, IL-1B inflam inh, D3 ag)
